# Screening results deposited in PubChem BioAssay by National Center for Advancing Translational Sciences (NCATS).
# Sampled rows, rich in hits. Any-hit rate of the full collection: about 6.5%.
# FMDV antiviral: blocks foot and mouth disease virus; FMDV antiviral cell-based qHTS; Potency, µM (series often up to 57.9 µM), inactives show top-dose activity change, negative = inhibition, hits mostly inhibitors; hit rate 1.2% among 410,000; calls by dose curve; tested in HEK293T cells; also: read-out not given here; potency is read from the fitted curve at half-maximal effect; nearly all actives have a fitted effect of over 45% in size
# LASV entry inh: inhibitors of Lassa virus binding or cell entry | Lassa virus pseudotype entry inhibition, cell reporter | Potency, µM (series often up to 37.9 µM), inactives show at the highest dose activity change, negative = inhibition, usual class: inhibitors | hit rate 1.2% among 300,000 | AID 540256; calls by dose curve; tested in HEK293 cells; also: potency is read from the fitted curve at half-maximal effect; nearly all actives have a fitted effect of over 50% in size
# HCMV antiviral: inhibitors of human cytomegalovirus | activity change, negative = inhibition, % at 57.5 µM | HFF cells, HCMV-luciferase reporter, 72 h; hits give low values | hit rate 4.5% among 410,000; in the data active = activity change below about -60%; inconclusive = no clear call, values can overlap the other calls; inactive = above about -39%
#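 Two-dose cell screen: HFF monolayers treated with compounds and infected with luciferase-expressing HCMV at 1 PFU/cell, 72 h at 37C, then lysed for luciferase measurement.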
# Marburg entry inh: Marburg virus entry inhibition; hit rate 1.8% among 300,000; AID 540276; Marburg virus pseudotyped entry inhibition, cell reporter; Potency, µM (doses to about 37.8 µM), without a hit: top-dose activity change, negative = inhibition, most hits filed as inhibitors; calls by dose curve; tested in HEK293 cells; also: potency is read from the fitted curve at half-maximal effect
# VACV mCherry inh: vaccinia inhibition (mCherry reporter). hit rate 0.63% among 310,000. Potency, µM (top dose mostly 36.5 µM), without a hit: at the highest dose activity change, negative = inhibition, hits mostly inhibitors. Vaccinia virus mCherry reporter infection, fluorescence; calls by dose curve; tested in A549 cells; also: potency is read from the fitted curve at half-maximal effect; nearly all actives have a fitted effect of over 35% in size
# Vaccinia Venus: vaccinia inhibition (Venus reporter). Vaccinia virus Venus reporter expression, fluorescence. Potency, µM (doses to about 36.5 µM), for inactives: at the highest dose activity change, negative = inhibition, hits mostly inhibitors. hit rate 0.46% among 330,000. AID 720580; calls by dose curve; tested in A549 cells; also: potency is read from the fitted curve at half-maximal effect; nearly all actives have a fitted effect of over 30% in size
# * = called active by the depositor; i = inactive; ? = inconclusive; nt = no result given; [ ] = remark or other dose. % is scaled to controls: 0 for no effect and ±100 for the full control effect.
SMILES,FMDV antiviral,LASV entry inh,HCMV antiviral,Marburg entry inh,VACV mCherry inh,Vaccinia Venus
COc1cc(C)c(CN2C[C@H](Sc3ccccn3)C[C@H]2C(=O)N(C)C)cc1C,4%,nt,nt,nt,0%,-10%
O=c1[nH]cnc2c1sc1nc(-c3ccccc3)c3c(c12)CCCC3,-8%,1%[46.1 µM],21,?,i,-7%
COc1ccccc1CCn1cnc(-c2ccccc2F)c1CC(C)C,nt,nt,-83*,nt,nt,nt
[O-][N+](=NC1C=Cc2ccccc21)C1C=Cc2ccccc21 (stereo not drawn),nt,nt,nt,nt,?,7%
C[n+]1c2n(c3ccccc31)N=C(c1ccc(Br)cc1)CS2,?,?,-2,?,nt,nt
CCn1cc(/C=C(\NC(=O)c2ccc(OC)c(OC)c2)C(=O)NCCCn2ccnc2)c2ccccc21,0%,1%[46.1 µM],0,-21%[46.1 µM],0%,-4%
COc1ccc(C(C)=O)cc1CSc1nnc(C)s1,6%,5%,5,0%,i,-6%
COc1ccc(-c2nc3ccccn3c2NCc2ccc3c(c2)OCO3)cc1,14%,15%,43,-8%,-13%,-2%
COc1ccc(OC)c(Nc2cc(-c3ccccc3)nc(N)n2)c1,-12%,-29%,-90*,?,?,?
CN1CCN(c2ccc(Nc3ccnc4cc(Cl)ccc34)cc2)CC1,-15%,2.5µM*,-83*,?,?,?
Cc1nc(-c2ccc(C(=O)Nc3ccccc3F)cc2)cs1,8.9µM*,?,-70*,?,i,-16%
Cc1ccccc1Nc1cc(C(=O)NC2CCC(C)CC2)c2ccccc2n1 (stereo not drawn),43%,21%[46.1 µM],-78*,?,-14%,-22%
O=C(O)CCCCCN1C(=O)C2CCCCC2C1=O (stereo not drawn),4µM*,?,13,5%,nt,nt
Cc1cnc(C(=O)OCC(=O)c2ccc[nH]2)cn1,0%,?,-22,4%,-3%,0%
COc1ccc(C2=Nn3c(nnc3-c3ccccc3F)SC2)cc1OC1CCOC1 (stereo not drawn),-14%,nt,127,nt,nt,nt
CCn1c(=O)c2sccc2n2c(CCCC(=O)N3CCN(c4ccc(F)cc4)CC3)nnc12,-10%,-20%[46.1 µM],?,nt,-4%,-6%
Cn1ncc2c(N3CCN(c4ccccc4F)CC3)ncnc21,?,-5%[46.1 µM],?,?,-23%,-12%
O=C(Nc1ccc(Oc2c(F)c(F)c(F)c(F)c2F)cc1)OC1CCN2Cc3ccccc3N=C12 (stereo not drawn),20µM*,?,nt,?,-4%,-13%
CCN1CCN(c2cc(C)c3cc(NC(=O)Cc4ccc(OC)c(OC)c4)ccc3n2)CC1,-6%,nt,-11,-2%,-21%,?
CCN(c1ccccc1)S(=O)(=O)c1ccc(Cl)c(NC(=O)Nc2ccc(Cl)cc2C#N)c1,0%,?,?,?,11µM*,10µM*
COc1ccccc1C1=NNC(=Nc2cccc(S(=O)(=O)N(C)C)c2)SC1,?,?,-80*,7.1µM*,?,-13%
Cc1nc2ccc(-c3nc4ccccc4o3)cc2[nH]1,6%,?,139,-17%,-15%,-9%
Cc1ccc(-n2ncc(C(=O)Nc3cc(Cl)cc(Cl)c3)c2C2CCNCC2)cc1C,?,nt,-99*,nt,nt,nt
Oc1cccc(-c2nnc(-c3cccc(O)c3)nn2)c1,8.9µM*,?,-13,?,-19%,-4%
Cn1c(=O)c(C(=O)N2CCc3ccccc32)cc2cccnc21,-27%,?,-10,?,-4%,3%
SMILES,FMDV antiviral,LASV entry inh,HCMV antiviral,Marburg entry inh,VACV mCherry inh,Vaccinia Venus
COc1ccccc1N1CCN(Cc2cc(COC(C)C)c3cccnc3c2O)CC1,-16%,?,-85*,4µM*,?,?
CCN(Cc1ccccc1)c1ccc(/C=N/N=C(N)N)cc1,?,8.2µM*,-62*,6.5µM*,?,11µM*
O=C(Cn1c(=O)c(=O)n(Cc2ccccc2)c2ccc(Cl)cc21)Nc1cccc(F)c1,-7%,?,45,0.79µM*,i,-9%
CCOC(=O)c1c(-c2ccccc2)oc2ccc(O)c(CN3CCCC3)c12,-22%,?,-62*,23µM*,nt,nt
CC(C)c1ccc(S(=O)(=O)NCc2ccc3c(c2)CCN3C(=O)c2ccccc2)cc1,-19%,?,-66*,nt,-14%,-18%
CCCN(C(=O)Cn1nc(Cc2cccnc2)c2ccccc2c1=O)c1ccc(C(C)C)cc1,-16%,-19%[46.1 µM],-63*,?,-13%,-10%
CCCCCCCC(=O)N/N=C/c1ccc([N+](=O)[O-])o1,-15%,nt,?,nt,nt,nt
COc1cc(CNCCSc2nnnn2C)ccc1OCc1ccc(F)cc1,0%,1%[46.1 µM],-77*,?,0%,-9%
Cc1ccc(NC(=O)Cc2ccc(Cl)c(Cl)c2)cc1S(=O)(=O)N(C)C,22µM*,13µM*,-61*,?,-20%,-25%
NNC(=O)CS(=O)(=O)c1ccc(Cl)cc1,-6%,nt,-6,nt,nt,nt
CC1(C)CC(CCC(=O)NC(=S)Nc2ccccc2Cl)C(=O)O1 (stereo not drawn),5%,nt,-30,nt,nt,nt
COc1ccc(Cl)cc1NC(=O)NCCc1c(C)nn(C)c1C,-22%,-3%[46.1 µM],-16,nt,i,-3%
O=C(CNc1cccc(S(=O)(=O)N2CCCCC2)c1)Nc1cccc(F)c1,0%,-34%[46.1 µM],?,-29%,-13%,-23%
COc1cc2nc(N(C)C)c(CNC3CCOC(C)(C)C3)cc2c(OC)c1OC (stereo not drawn),-12%,nt,nt,nt,-4%,13%
O=C(NCc1ccccc1)c1ccc(S(=O)(=O)N2CCCCCC2)cc1,-8%,nt,-13,nt,-11%,-12%
CCC(C)c1ccccc1OCCOCCN1CCCC1 (stereo not drawn),0%,18µM*,-31,?,-16%,-6%
COc1ccccc1CCNC(=O)CCc1c(C)c2cc3c(C)coc3cc2oc1=O,-19%,8%[46.1 µM],1,0%[46.1 µM],-11%,-5%
CC(=O)Nc1ccc(C(=O)N(C)C(C(=O)Nc2ccc(C)cc2)c2ccccn2)cc1 (stereo not drawn),-8%,-11%,-63*,10%,-9%,-1%
FC(F)Oc1ccc(NC(=S)NCc2ccccc2)cc1,36%,13%,-36,?,-2%,?
CCCC(=O)NCC(c1cccs1)S(=O)(=O)c1ccc(Cl)cc1 (stereo not drawn),26%,?,-103*,7%[46.1 µM],-11%,-8%
CC(C)CNC(=O)COc1ccc(Sc2ccc(OCC(=O)NCC(C)C)cc2)cc1,?,?,?,13%,i,-13%
NC(=S)N=Nc1c(O)n(Cc2ccc(Br)cc2)c2ccccc12,0%,?,-27,?,1µM*,1µM*
COc1ccc(NC(=O)Cc2coc3cc(C)c(C(C)C)cc23)cc1S(=O)(=O)N1CCOCC1,0%,?,-67*,?,?,?
